# Shown is part of a subset that was picked to be rich in hits.
# MARV entry inh = qHTS for inhibitors of binding or entry into cells for Marburg Virus; Potency, µM (top dose mostly 37.8 µM), for inactives: top-dose activity change, negative = inhibition, actives largely listed as inhibitors; AID 540276, 2011; 1.8% of 300,000 active; Marburg virus pseudotyped entry inhibition, cell reporter; calls by dose curve; tested in HEK293 cells; note: potency is the fitted concentration of half-maximal effect; % is set by controls: 0 for no effect and ±100 for the full control effect
# Vaccinia Venus = qHTS for Stage-Specific Inhibitors of Vaccinia Orthopoxvirus: Venus Reporter Primary qHTS; Vaccinia virus Venus reporter expression, fluorescence; Potency, µM (highest dose often 36.5 µM), inactives show top-dose activity change, negative = inhibition, actives largely listed as inhibitors; 0.46% of 330,000 active; AID 720580, 2013; calls by dose curve; tested in A549 cells; note: potency is the fitted concentration of half-maximal effect; % is set by controls: 0 for no effect and ±100 for the full control effect; nearly all actives have a fitted effect of over 30% in size
# Cycloheximide cs = Cycloheximide Counterscreen for Small Molecule Inhibitors of Shiga Toxin | max response, % | 12% of 300,000 active | cell reporter, cycloheximide protein synthesis inhibition counterscreen | AID 2314, 2010; in the data active = max response mostly above about 13%, no sharp cut-off; inactive = mostly below about 14%; note: read at 38.3 µM for the half of the compounds with a filed dose; 0% is about no effect
# LASV entry inh = qHTS for Inhibitors of binding or entry into cells for Lassa Virus; Lassa virus pseudotype entry inhibition, cell reporter; Potency, µM (highest dose often 37.9 µM), for inactives: at the top dose activity change, negative = inhibition, hits mostly inhibitors; 1.2% of 300,000 active; calls by dose curve; tested in HEK293 cells; note: potency is the fitted concentration of half-maximal effect; % is set by controls: 0 for no effect and ±100 for the full control effect; nearly all actives have a fitted effect of over 50% in size
# Shiga toxin inh = A qHTS for Small Molecule Inhibitors of Shiga Toxin. 9.2% of 290,000 active. Vero cells, Shiga toxin protein synthesis inhibition reporter. inhibition, % at 38.7 µM; in the data active = inhibition mostly above about 28%, no sharp cut-off; inactive = mostly below about 43%; note: 0% is about no effect
# Vaccinia mCherry = qHTS for Stage-Specific Inhibitors of Vaccinia Orthopoxvirus: mCherry Reporter Primary qHTS. Vaccinia virus mCherry reporter infection, fluorescence. Potency, µM (highest dose often 36.5 µM), inactives show at the highest dose activity change, negative = inhibition, hits mostly inhibitors. 0.63% of 310,000 active. AID 720579, 2013; calls by dose curve; tested in A549 cells; note: potency is the fitted concentration of half-maximal effect; % is set by controls: 0 for no effect and ±100 for the full control effect; nearly all actives have a fitted effect of over 35% in size
# The depositor's hits bear a star; i = inactive; ? = inconclusive; . = no result shown; [ ] = remark or other dose.
SMILES,MARV entry inh,Vaccinia Venus,Cycloheximide cs,LASV entry inh,Shiga toxin inh,Vaccinia mCherry
COC(=O)c1ccc2nc(NC(=O)C3CC3)sc2c1,-23%[46.1 µM],-10%,49*,-10%,155*,-23%
CCOc1ccccc1C(=O)N(Cc1ccc(N(C)C)cc1)Cc1ccco1,11%[46.1 µM],-10%,.,?,.,i
Cc1cc(I)ccc1Nc1c(C(=O)NOCC2CC2)cc(F)c(F)c1F,.,.,17*,.,58*,.
O=C(CS(=O)(=O)c1c[nH]c2ccccc12)Nc1ccc2c(c1)OCCO2,11%,1%,38*,0%,45*,i
CC(=O)c1c(C)[nH]c(C(=O)N2CCN(c3ccc(F)cc3)CC2)c1C,1%,.,9,4%,-6,.
Nc1nc2ccc(Oc3ccccc3)cc2s1,?,-4%,30*,?,70*,-5%
COc1ccc(-c2cccc(NC(=O)c3ccco3)c2)nn1,10%,-5%,.,?,.,i
COc1ccccc1-c1cc(C(=O)NCc2cccs2)no1,2%,-29%,12,-2%,28,-24%
COc1ccc(S(=O)(=O)N2N=C(c3ccc(NS(C)(=O)=O)cc3)CC2c2ccco2)cc1 (stereo not given),10%,.,6,0.65µM*,23,.
O=C(CC1C(=O)NCCN1Cc1ccccc1C(F)(F)F)NC1CCCCC1 (stereo not given),.,.,-3,.,-5,.
CN1CCCNc2nc3ccccc3nc21,.,.,35*,.,84*,.
c1ccc(CN2CCC(=NNc3nc4ccccc4[nH]3)CC2)cc1,?,?,33*,?,31,?
CCC1CCCCN1S(=O)(=O)c1ccc(C(=O)Nc2nnc(-c3cccs3)o2)cc1 (stereo not given),?,?,1,?,6,?
CC(C)OC(=O)c1cc(-c2ccc(C=O)o2)ccc1Cl,0%,-8%,11*,-7%,21,-12%
CC(=O)c1ccc(NC(=O)c2ccc3c(=O)n4c(nc3c2)CCCCC4)cc1,.,.,7,.,16,.
COc1ccc(Cl)cc1NC(=O)c1cnc2n(c1=O)CCS2,.,?,3,.,-4,2.2µM*
O=C(COc1ccc(Br)cc1CO)N1CCCc2ccccc21,1%[46.1 µM],-10%,0,-18%[46.1 µM],-1,i
CCc1nc2ccc(Cc3ccc4nc(CC)[nH]c4c3)cc2[nH]1,.,.,21,.,43,.
COc1ccc2c(c1)-c1nc(NC(=O)c3ccc(Cl)cc3)sc1CC2,1%[46.1 µM],?,.,-13%[46.1 µM],.,?
CN(Cc1ccccc1)S(=O)(=O)c1ccc(F)c(C(=O)Nc2ccccc2C(F)(F)F)c1,.,-2%,.,0%[46.1 µM],.,7%
CCOC(=O)c1c(C)[nH]c(C(=O)CSc2ccc(Cl)cc2)c1C,-22%,.,22*,-22%,89*,.
CCCCOc1cccc(C(=O)NC(=S)Nc2cccnc2)c1,?,-1%,10,?,-4,?
Cn1c(N)c(-c2nc3cccnc3n2C)sc1=S,.,1%,6,.,24,-2%
Cc1cc(C(=O)COC(=O)c2cc(Cl)ccc2N)c(C)n1Cc1ccco1,?,-21%,91*,?,119*,-1%
O=C(Nc1ccc2c(c1)OCO2)c1cccs1,?,.,61*,?,197*,.
SMILES,MARV entry inh,Vaccinia Venus,Cycloheximide cs,LASV entry inh,Shiga toxin inh,Vaccinia mCherry
CC(C)NC(=O)CSCc1c(F)cccc1Cl,?,.,8.4*,9%,9,.
O=C(NNc1c(Cl)cccc1Cl)c1sc2ccccc2c1Cl,.,-22%,.,.,.,i
Clc1ccc(OCCn2ccnc2)c(Cl)c1,1%,.,-5,7%,-9,.
O=C(Nc1ccc(C(F)(F)F)cc1)C1(c2ccccc2)CC1,-6%,-6%,12*,13%,18,-9%
O=C(C1CCC(CNS(=O)(=O)c2cccs2)CC1)N1CCN(c2ccc(F)cc2)CC1 (stereo not given),3.2µM*,-24%,-3,?,-7,?
CCc1ccc(-n2nc(CO)c(C(=O)NCc3ccccc3OC)n2)cc1,14%[46.1 µM],-10%,.,-12%[46.1 µM],.,-3%
COc1ccc(-c2n[nH]c3c2C(c2ccc(OC)c(OC)c2)N(c2ccccc2)C3=O)cc1 (stereo not given),7.3µM*,.,-2,?,-12,.
CC(=NNC(=O)c1ccncc1)c1ccccc1O,3.2µM*,?,.,?,.,1.1µM*
CCCN1CCN(C(=O)c2noc3c2COc2ccc(C)cc2-3)CC1,.,-3%,17*,.,54*,14%
COc1cccc(-c2cc(=O)c3cc(NC(=O)c4ccc(N(C)C)cc4)ccc3[nH]2)c1,?,?,-8,0.92µM*,-13,-3%
CCN(Cc1ccccc1)C(=O)CCCOc1ccccc1,0%,-8%,26*,13%,77*,-14%
O=C(Nc1nccs1)[C@@H]1CC=C[C@@H]2CCN(Cc3ccc(Cl)c(Cl)c3)C(=O)[C@@H]21,.,-18%,.,.,.,-21%
O=C(c1cc(-c2cccc(Cl)c2)on1)N1CCN(c2ccccc2)CC1,?,0%,15,12%[46.1 µM],24,-13%
O=[N+]([O-])c1ccc(-n2cc(-c3ccccc3)nn2)cc1,.,.,14*,.,11,.
C=CCONC(=O)Cc1ccccc1,.,-9%,.,.,.,-9%
CC1=C(C(=O)Nc2c(C)cc(C)cc2C)C2(CCN(C(C)C)CC2)OC1=O,.,-3%,.,23%[46.1 µM],.,-10%
COc1ccc(OCCSc2nnnn2C2CCCCC2)cc1,?,-27%,10,-3%,26,.
C/C(=N\NC(N)=O)c1ccc(-n2ccnc2)cc1,-2%,-14%,-2,1%[46.1 µM],-9,-28%
COc1ccc(-c2nc3n(n2)C(c2ccc(OC)cc2)C(C(=O)Nc2cccnc2)=C(C)N3)cc1 (stereo not given),-30%[46.1 µM],-7%,.,1%[46.1 µM],.,0%
CN(C)S(=O)(=O)c1cccc(NC(=O)CN2C(=O)NC3(CCc4ccccc4C3)C2=O)c1 (stereo not given),-18%,-2%,1,0%,-4,-8%
COc1ccc(/C=C/C(=O)Nc2cc(C)on2)cc1,21%,-9%,42*,?,107*,-12%
N/C(=N\O)c1ccc(NC(=O)c2cccs2)cc1,?,.,58*,28%,109*,.
Fc1ccc(CSc2nnc(-c3ccncc3)o2)cc1,-2%[46.1 µM],-11%,7,9%,36,-8%
Cc1ccc(/C(N)=N/OC(=O)c2ccc3c(c2)OCO3)cc1,?,3%,74*,?,98*,-1%
Cc1cc(N(C)C)cc(C)c1/C=C/c1cc[n+](C)c2ccccc12,.,-23%,.,.,.,-27%
CCN1C(=S)NC(c2cccs2)C(C(=O)OC)=C1C (stereo not given),38%[14.2 µM],.,.,?,.,.
O=C(Cn1cc(S(=O)(=O)Cc2ccccc2Cl)c2ccccc21)Nc1ccc(F)cc1F,.,-2%,.,1%[46.1 µM],.,-11%
COc1ccc2cc(-c3ccon3)ccc2c1,?,-13%,32*,-15%[46.1 µM],107*,-16%
